The source of these data is PubChem BioAssay (NCI).

This is part of a sample that, as a whole, favours compounds with a hit. Of some 83,000 tested, about 20% had one in any assay.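 Note: values are percent growth. 100 is the growth of untreated cells, values between 100 and 0 indicate rising inhibition; between -100 and 0 indicates cell death.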 A number with no mark means an inactive call. Activity calls are given as the source filed them. Rule for the calls: active = growth percent below 10; inactive = the rest.

Some test systems named below: NCI-H23 lung; NCI-H226 lung; HOP-62 NSCLC; NCI-H460 lung; HOP-92 NSCLC; NCI-H522 lung; A549/ATCC NSCLC; 786-0 renal; COLO 205 colon; DU-145 prostate; K-562 leukemia; MALME-3M melanoma; MDA-MB-231 breast; RXF 393 renal; SF-268 CNS; SF-295 CNS; SF-539 CNS; M14 melanoma; UACC-257 melanoma.
Holding throughout (assay): NCI-60 one-dose screen, 48 h (100 = growth as untreated, 0 = no growth, -100 = all killed)
Holding throughout (details): 10 µM

Turning to `O=C(CN1CCN(C(=O)c2ccccc2)CC1)Nc1ccccc1SCc1ccccc1`, the growth in the experiment with NCI-H23 lung is 79%; in the experiment with NCI-H226 lung, 81.5%; with HOP-62 NSCLC it was 89.6%; in the experiment on NCI-H460 lung, 96.8%; in the experiment on HOP-92 NSCLC it was 71.4%; in the experiment with NCI-H522 lung it was 50.9%. Further, the growth is 83.4% in the experiment on A549/ATCC NSCLC; 79.3% in the experiment with 786-0 renal; 82.3% in the experiment on COLO 205 colon; 101% with DU-145 prostate; 66% in the experiment on K-562 leukemia; 86.1% in the experiment on MALME-3M melanoma. Further, the growth in the experiment on MDA-MB-231 breast is 68.7%; in the experiment with RXF 393 renal, 111%; in the experiment on SF-268 CNS, 90.9%; in the experiment with SF-295 CNS it was 86.9%; with SF-539 CNS, 89.1%; in the experiment on M14 melanoma, 79.4%.
Consider `CCOC(=O)c1cc(C(=O)c2cc(OC)c(OC)c(OC)c2)n2ccc(-c3cc[n+](CC(=O)c4cc(OC)c(OC)c(OC)c4)cc3)cc12`, for which the growth in the experiment on NCI-H23 lung is 63.6%; with NCI-H226 lung, 90.8%; in the experiment on HOP-62 NSCLC, 94.8%; with NCI-H460 lung, -10.3% (active); in the experiment on HOP-92 NSCLC, 46.2%; in the experiment with NCI-H522 lung, -21.5% (active). Moreover, the growth was 31.3% in the experiment with A549/ATCC NSCLC; -82.3% (active) in the experiment on 786-0 renal; 43.7% in the experiment on COLO 205 colon; 44.8% in the experiment on DU-145 prostate; -44.5% (active) with K-562 leukemia; 63.1% in the experiment with MALME-3M melanoma. The growth in the experiment with MDA-MB-231 breast is -22.8% (active); in the experiment on RXF 393 renal, 65.7%; with SF-268 CNS it was -14.5% (active); in the experiment on SF-295 CNS, 94.3%; in the experiment on SF-539 CNS it was 30.4%; with UACC-257 melanoma, 92.5%. The growth in the experiment with M14 melanoma was 54.5%.
Consider `N#Cc1c(N)nc(-c2cc(F)cc(C(F)(F)F)c2)nc1-c1ccccc1F`, for which the growth in the experiment on NCI-H23 lung is 51.9%; with NCI-H226 lung, 30.1%; with HOP-62 NSCLC, 21.9%; with NCI-H460 lung, 15.2%; in the experiment on HOP-92 NSCLC, 34.7%; with NCI-H522 lung it was 68.3%. In addition, the growth in the experiment with A549/ATCC NSCLC is 41.7%; in the experiment with 786-0 renal, 1.27% (active); with COLO 205 colon, 24.7%; with DU-145 prostate, 61%; in the experiment with K-562 leukemia, 56.7%; in the experiment on MALME-3M melanoma, 33.2%. Moreover, the growth with MDA-MB-231 breast was 21.3%; in the experiment with RXF 393 renal it was 37.4%; in the experiment on SF-268 CNS, 55.3%; with SF-295 CNS, 35.2%; in the experiment with SF-539 CNS, 52.1%; in the experiment on M14 melanoma it was 63.1%.
Take `CN(C)CCCOc1ccc(OCCCN(C)C)c2c1C(=O)c1ccccc1C2=O`: the growth with NCI-H23 lung is -19.6% (active); in the experiment on NCI-H226 lung, -5.49% (active); in the experiment on HOP-62 NSCLC, -1.4% (active); in the experiment with NCI-H460 lung, 0.0676% (active); with HOP-92 NSCLC, -0.93% (active); in the experiment on NCI-H522 lung it was -48.5% (active). The growth in the experiment on A549/ATCC NSCLC is 3.96% (active); with 786-0 renal, 16.6%; in the experiment with COLO 205 colon, -57.9% (active); with DU-145 prostate, 4.83% (active); in the experiment with K-562 leukemia, 7.12% (active); in the experiment on MALME-3M melanoma, -43% (active). Further, the growth in the experiment on MDA-MB-231 breast was -20.5% (active); in the experiment on RXF 393 renal it was -9.08% (active); in the experiment on SF-268 CNS it was -4.36% (active); with SF-295 CNS, 14.4%; with SF-539 CNS, -1.42% (active); with UACC-257 melanoma it was 5.21% (active). Besides, the growth in the experiment with M14 melanoma was 1.61% (active).
Regarding `CCC(C)[C@H](NC(C)=O)C(=O)N[C@@H](CCCNC(=N)N)C(=O)N[C@@H](CCCCN)C(=O)N[C@@H](CC1CCC(O)CC1)C(=O)NC(C(=O)N[C@@H](CCSC)C(=O)N[C@@H](CCCNC(=N)N)C(=O)N[C@@]1(C)CCC/C=C\CCC[C@@](C)(C(=O)NC(C(=O)N[C@@H](CCC(=O)O)C(=O)N[C@@H](CC(C)C)C(=O)N[C@H](C(=O)N[C@@H](CCC(=O)O)C(N)=O)C(C)C)[C@@H](C)O)NC(=O)[C@H](CCC(N)=O)NC(=O)[C@H](CC(C)C)NC(=O)[C@H](CC(C)C)NC1=O)[C@@H](C)O` (stereo partly specified), the growth was 106% in the experiment with NCI-H23 lung; 108% in the experiment on NCI-H226 lung; 108% in the experiment with HOP-62 NSCLC; 103% in the experiment with NCI-H460 lung; 103% in the experiment on HOP-92 NSCLC; 102% in the experiment with NCI-H522 lung. The growth with A549/ATCC NSCLC was 96.3%; in the experiment on 786-0 renal, 98.7%; with COLO 205 colon, 89.9%; in the experiment with DU-145 prostate, 93.7%; in the experiment with K-562 leukemia it was 95.4%; with MALME-3M melanoma it was 102%. In addition, the growth in the experiment with MDA-MB-231 breast was 98.8%; with RXF 393 renal it was 86.4%; in the experiment with SF-268 CNS it was 47.9%; with SF-295 CNS it was 101%; in the experiment with SF-539 CNS it was 97.7%; in the experiment on M14 melanoma, 75.6%.
For `Oc1ccc(-c2[nH]c3ccccc3c2-c2nc3ccccc3o2)cc1`, the growth was 77.8% in the experiment with NCI-H23 lung; 78.5% with NCI-H226 lung; 67.9% in the experiment with HOP-62 NSCLC; 86.6% in the experiment with NCI-H460 lung; 67.8% with HOP-92 NSCLC; 60.9% with NCI-H522 lung. Further, the growth is 58% with A549/ATCC NSCLC; 75% in the experiment on 786-0 renal; 59.1% in the experiment on COLO 205 colon; 78.6% in the experiment with DU-145 prostate; 19.2% in the experiment with K-562 leukemia; 65% in the experiment on MALME-3M melanoma. The growth was 48.7% in the experiment with MDA-MB-231 breast; 91.6% with RXF 393 renal; 69.8% in the experiment with SF-268 CNS; 72.1% with SF-295 CNS; 82.7% in the experiment with SF-539 CNS; 112% in the experiment with UACC-257 melanoma. In the experiment on M14 melanoma, the growth is 25.1%.
